# LASV entry inh = blocks Lassa virus binding to or entry into cells. Potency, µM (titrated, usually from 37.9 µM), for inactives: top-dose activity change, negative = inhibition, usual class: inhibitors. AID 540256. Lassa virus pseudotype entry inhibition, cell reporter. 1.2% of 300,000 active; calls by dose curve; tested in HEK293 cells; note: nearly all actives have a fitted effect of over 50% in size
# Sm TGR inh = S. mansoni TGR enzyme inhibition; Q962Y6; AID 485364; purified TGR, DTNB reduction, TNB absorbance 405 nm; Potency, µM (top dose mostly 114 µM), inactives show top-dose activity change, negative = inhibition, actives largely listed as inhibitors; 3% of 360,000 active; note: nearly all actives have a fitted effect of over 60% in size
#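 TGR 20 nM + NADPH 100 uM (dispensed conc.), cpd preinc 15 min RT; start with NADPH (500 uM addition) then DTNB (15 mM addition). Kinetic TNB absorbance, 405 nm filter. Four-parameter Hill fit across titration.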
# HCV inh = blocks hepatitis C virus; Huh7.5.1 HCVcc-Cre infection, luciferase reporter, 44 h; 3.4% of 340,000 active; Potency, µM (highest dose often 41.8 µM), inactives show at the top dose activity change, negative = inhibition, actives largely listed as inhibitors
#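 Reporter virus HCVcc-Cre (~0.5 moi) infects cells exposed to compound; seeding density 1,000 cells/well with 4 h settling beforehand. Luminescence, 15 sec read, taken 44 h post-infection following a 15 min RT substrate incubation.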
# FMDV antiviral = foot and mouth disease virus antiviral activity. 1.2% of 410,000 active. FMDV antiviral cell-based qHTS. AID 1159524. Potency, µM (highest dose often 57.9 µM), for the others: at the highest dose activity change, negative = inhibition, most hits filed as inhibitors; calls by dose curve; tested in HEK293T cells; note: read-out not given here; nearly all actives have a fitted effect of over 45% in size
# RE007 growth inh = less growth of the S. pombe RE007 Vpr strain. AID 651644. Potency, µM (highest dose often 92.2 µM), inactives show at the highest dose activity change, negative = less growth, hits mostly inhibitors. 0.21% of 360,000 active. S. pombe RE007 Vpr strain, BacTiter-Glo ATP luminescence, 24 h; active = well fitted falling curve with a large enough effect; inconclusive = small, poorly fitted or top-dose-only effect; inactive = no such curve, though single readings can be large or run the other way; note: nearly all actives have a fitted effect of over 50% in size
#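 Fission yeast RE007 carrying one integrated HIV-1 vpr copy, seeded at OD 0.01 in PMG+AL medium with 23 nL pinned compound. Grown 24 h at 30 degrees; viability read by BacTiter-Glo luminescence after 5 min.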
# MARV entry inh = blocks Marburg virus binding to or entry into cells; Potency, µM (titrated, usually from 37.8 µM), inactives show top-dose activity change, negative = inhibition, usual class: inhibitors; AID 540276; Marburg virus pseudotyped entry inhibition, cell reporter; 1.8% of 300,000 active; calls by dose curve; tested in HEK293 cells
# Active calls of the source: *; ? = inconclusive; · = no result shown; [ ] = dose if it differs, or a comment. The list is not random: actives were taken first. Their share in the collection is about 7.2%. Unless noted, calls come from the whole dose curve; as a rule, active = well fitted curve in the direction sought with a large enough effect; inconclusive = small, poorly fitted or top-dose-only effect, or another doubt; inactive = no such curve, though single readings can be large; an effect the other way counts as inactive or inconclusive. % is set by controls: 0 for no effect and ±100 for the full control effect; potency is the fitted concentration of half-maximal effect.
SMILES,LASV entry inh,Sm TGR inh,HCV inh,FMDV antiviral,RE007 growth inh,MARV entry inh
CC1(OC(=O)c2ccc(Cl)nc2)C(=O)C=C2C=C3CCCN3C=C2C1=O (configuration not stated),·,35.5µM*,10.6%,-9.1%,-12.9%,2.1%[14.2 µM]
Cc1cccc(/C=C/C(=O)c2ccc([N+](=O)[O-])o2)c1,·,1.58µM*,0.631µM*,25.1µM*,7.0%,·
CCOCCOC(=O)c1[nH]c2c(c1C)C(=O)CC(c1cc(OC)c(OC)c(OC)c1)C2 (configuration not stated),-16.6%,2.4%,5.01µM*,28.2µM*,7.1%,?
Cc1cc(Nc2ccc3c(c2)OCCO3)c2cc(Cl)ccc2n1,9.1%,0.3%,?,39.8µM*,-8.3%,-26.3%
Clc1ccc(-c2nnnn2-c2ccc(Cl)cc2)cc1,2.5%[46.1 µM],6.6%,-13.5%,-12.1%,5.2%,?
Cc1ccccc1N1CCN(c2ncnc3scc(-c4cccs4)c23)CC1,-42.9%,14.0%,10µM*,?,7.6%,23.1µM*
Cc1ccc(Cn2c(=O)n(Cc3ccc(Cl)cc3)c(=O)c3cccnc32)cc1,·,1.0%,·,-17.1%,·,-11.5%[46.1 µM]
O=C(Nc1ccccc1)c1ccc(Br)c(S(=O)(=O)N2CCCCC2)c1,?,0.6%,·,14.1µM*,·,·
O=C(c1ccc(Cl)cc1)N1CCCCC1CCN1CCOCC1 (configuration not stated),?,-2.9%,·,5.5%,·,14.9%[46.1 µM]
Clc1ccc(-c2ccnc(-n3cccc3)n2)s1,3.6%[46.1 µM],19.9%,-22.5%,-6.9%,-21.4%,?
CC(C)C(CCNCc1ccccn1)c1ccc(Cl)cc1 (configuration not stated),-28.8%[46.1 µM],-13.4%,?,-11.7%,-6.3%,?
CCCn1c(=N)c(C(=O)NC2CCCC2)cc2c(=O)n3cc(C)ccc3nc21,5.3%[46.1 µM],-2.7%,·,-11.1%,·,0.4%[46.1 µM]
CCOC(=O)c1sc(N2C(=O)C(O)=C(C(=O)c3ccco3)C2c2ccco2)nc1C (configuration not stated),-4.0%,25.1µM*,-22.8%,-5.2%,-11.0%,-16.9%[46.1 µM]
CCC1(C)Cc2nc3[nH]c(=S)n(-c4ccc(C)cc4)c(=O)c3cc2CO1 (configuration not stated),1.0%,6.31µM*,3.4%,-6.8%,0.6%,8.1%
CCOC(=O)C(C(=O)OCC)C(C(=O)OCC)N1CCOCC1 (configuration not stated),11.3%,0.631µM*,?,31.6µM*,-27.0%,?
O=C1NC(=S)NC(=O)C1=Cc1cccc2cc3ccccc3cc12,·,?,10µM*,10µM*,·,·
O=C1CC(N2CCC(C(=O)N3CCCCC3)CC2)C(=O)N1 (configuration not stated),9.8%,31.6µM*,2.6%,-8.9%,-21.7%,?
CCCCCCCC[n+]1cccc2c3ccccc3ccc21,·,-2.2%,1.41µM*,?,5.1%,·
COc1ccc(CNC(=O)CCCOc2cc(=O)n(C)c3ccccc23)cc1,7.0%,1.0%,3.3%,21.9%,0.1%,0.9%
Cc1ccc(NS(=O)(=O)c2cc([N+](=O)[O-])ccc2NNC(=S)Nc2cc(C)ccc2C)c(C)c1,14.1µM*,-7.3%,11.2µM*,?,-6.7%,?
CCOC(=O)C1CCCN(c2nc(C)nc3c2oc2ccccc23)C1 (configuration not stated),?,6.2%,-12.9%,22.4µM*,5.0%,?
CCCCN(C)C(=O)c1ccc2c(c1)N(Cc1ccc(F)cc1)C(=O)c1ccccc1S2(=O)=O,-12.6%[46.1 µM],-14.7%,·,-7.4%,·,?
COc1ccc(C(=O)C(=NNc2ccccc2)c2ccc(OC)cc2)cc1,-19.8%[46.1 µM],·,?,-13.9%,5.1%,?
COc1ccc(CCNc2ncnc3c2c(-c2ccccc2)cn3-c2ccc(F)cc2)cc1OC,?,-1.0%,·,?,·,·
Cc1cccc(N2CCN(C(=O)c3noc4c3CCCCC4)CC2)c1C,-12.6%[46.1 µM],12.0%,·,-5.7%,·,·
SMILES,LASV entry inh,Sm TGR inh,HCV inh,FMDV antiviral,RE007 growth inh,MARV entry inh
CCOc1ccc(N=Nc2ccc(O)c3ncccc23)cc1,-20.0%[46.1 µM],1.3%,7.94µM*,13.6%,-7.8%,?
COc1ccc(NC(=O)/C(Cl)=C(/Cl)S(=O)Cc2ccc(Cl)cc2)cn1 (configuration not stated),3.16µM*,0.1µM*,7.94µM*,8.91µM*,4.47µM*,?
CN1C(=O)C(CC(=O)Nc2ccccc2F)N(NC(=O)c2ccc(Br)cc2)C1=S (configuration not stated),-14.7%[46.1 µM],17.2%,1.2%,11.9%,1.4%,12.6µM*
O=C(NCc1ccccc1Cl)c1ccc(NC(=O)N2CCSc3ncccc32)cc1,4.0%[46.1 µM],-3.1%,·,-4.4%,·,·
Cc1ccccc1C(=O)Nc1cccc(C(=O)OCc2cc(=O)n3ccsc3n2)c1,-6.0%[46.1 µM],-4.5%,·,20.6%,·,·
COc1ccccc1CN1CCOc2ccc(CN3CCCCC3CO)cc2C1 (configuration not stated),·,·,·,-3.3%,·,·
CN(C)Cc1ccccc1-c1ccc2ncnc(NC3CCNCC3)c2c1,·,·,·,2.1%,·,·
CCOC(=O)/C(=C/c1ccc(OC(=O)c2ccccc2)cc1)C(C)=O,3.2%,?,-9.3%[0.335 µM],19.6%,28.2µM*,-4.9%
Cn1c(=O)c2c(nc(Sc3ncccn3)n2Cc2ccccc2Cl)n(C)c1=O,-28.3%,-5.1%,10.7%,-25.7%,6.2%,-1.2%
CCOC(=O)COc1ccc2c(C#N)c3ccccn3c2c1,-0.7%,·,-18.5%,-22.8%,2.4%,3.0%
COc1ccc(C[C@H]2CN3C(=NC[C@@H]3C)N2CCNC(=O)CCC2CCCCC2)cc1,·,15.8µM*,-1.4%,-7.4%,7.4%,·
COc1ccccc1/C=C/C(=O)NCCC1=CCCCC1,7.94µM*,·,-23.4%,0.0%,15.8%,?
COc1ccccc1CN(Cc1cc2cc(C)ccc2[nH]c1=O)Cc1nnnn1CC1CCCO1 (configuration not stated),-23.0%,-12.5%,-1.0%,·,-23.1%,?
NC(=Nc1nc(-c2ccccn2)cc2ccccc12)c1ccccn1,0.562µM*,·,?,0.0%,-14.7%,?
O=C(O)c1cc(S(=O)(=O)Nc2ccc3cn[nH]c3c2)ccc1Cl,·,·,1.0%,-3.5%,-24.4%,·
COc1ccc(-c2c(C#N)c(SCc3c(C)noc3C)nc3c2C(=O)CC(C)(C)C3)cc1,13.8%,-7.4%,15.9%,-20.8%,29.8%,-0.2%
CCOc1cc2sc(N3CCC(C(=O)Nc4ccc(CC)cc4)CC3)nc2cc1Br,·,7.3%,·,35.8%,·,?
Cc1[nH]n2c(=O)cc(C(C)(C)C)nc2c1-c1ccccc1,10µM*,0.5%,10µM*,-24.8%,12.4%,?
CC(C)C(C(=O)NCc1ccco1)N(C(=O)CNS(=O)(=O)c1ccccc1)C1CCCC1 (configuration not stated),-18.5%,-31.6%,9.6%,16.7%,3.3%,?
COc1cccc([C@H]2Oc3ccc(OC)cc3C(=NO[C@@H](C)c3cn([C@H](CO)Cc4ccccc4)nn3)[C@H]2O)c1,·,·,·,·,·,5.1%[14.2 µM]
Cc1cccc2sc(NNC(=O)c3ccc(S(=O)(=O)N4CCCC(C)C4)cc3)nc12 (configuration not stated),?,-16.9%,2.82µM*,10µM*,14.7%,?
O=C(Nc1ccc(Cl)cn1)c1ccc(Oc2ccccc2)cc1,?,-14.0%,?,?,-3.1%,?
CCOc1cc(/C=C2\C(=O)N(Cc3ccco3)C(C)=C2C(=O)OC)ccc1O,?,·,-15.9%,?,7.6%,?
Cc1ccc(C(=O)Nc2ccc(Cl)cn2)cc1,?,-3.8%,?,-10.5%,4.6%,7.3µM*
COc1ccc(OC)c(C(c2c(O)nc(SC)[nH]c2=O)c2c(O)nc(SC)[nH]c2=O)c1,-18.2%,1.41µM*,-9.5%,-22.0%,4.0%,4.3%
O=C(Nc1nc2n(n1)C(c1ccc(F)cc1)C=C(c1ccccc1)N2)c1ccco1 (configuration not stated),-11.1%[46.1 µM],4.1%,·,-15.9%,·,-18.7%[46.1 µM]
